Measured values: PubChem BioAssay (NCATS)
Records with an inconclusive call do not appear. Active and inactive are the calls of the source. Unless noted, calls come from the whole dose curve; as a rule, active = well fitted curve in the direction sought with a large enough effect; inconclusive = small, poorly fitted or top-dose-only effect, or another doubt; inactive = no such curve, though single readings can be large; an effect the other way counts as inactive or inconclusive.

Experiments:
[1] = Counterscreen for APE1 Inhibitors: Fluorescent Dye Displacement Validation Assay (AID 1707);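 note: plate controls were ThO with dsDNA and no compound for no effect and ThO without dsDNA for full effect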
Outline: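 Thiazole Orange displacement from dsDNA: 250 nM ThO with 50 nM TAMRA-labelled abasic-site (tetrahydrofuran) duplex in 50 mM Tris-HCl pH7.5, 50mM NaCl, 2 mM MgCl2, 0.01% Tween-20. Loss of endpoint fluorescence (ex 480 nm, em 540 nm) flags DNA binders.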

[2] = qHTS for differential inhibitors of proliferation of Plasmodium falciparum line 3D7 (AID 1876);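 note: parasite growth measured after three days of culture; 0% = vehicle wells and -100% = reference inhibitor wells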
[3] = qHTS for differential inhibitors of proliferation of Plasmodium falciparum line D10 (AID 1877);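 note: parasites grown with compound for 72 h before DNA staining; plate controls were vehicle wells for no effect and reference inhibitor wells for full effect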
[4] = qHTS for differential inhibitors of proliferation of Plasmodium falciparum line Dd2 (AID 1882); details: Potency: Plasmodium falciparum Dd2 proliferation inhibition;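 note: series mostly up to about 29 µM; compound exposure of 72 h on infected erythrocytes; plate controls were DMSO vehicle for no effect and 0.29 µM artemisinin for full effect; nearly all actives have a fitted effect of over 65% in size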
Outline: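 SYBR Green I DNA fluorescence read-out, ex 485/em 535 nm. Signals were normalized to 0.29 uM artemisinin and DMSO wells, then corrected using vehicle-only plates flanking each stack. Parasite growth ran 72 h in erythrocytes before lysis.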

[5] = qHTS for differential inhibitors of proliferation of Plasmodium falciparum line HB3 (AID 1886); details: Potency: Plasmodium falciparum HB3 proliferation inhibition;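 note: parasites grown with compound for 72 h before SYBR Green readout; plate controls were vehicle for no effect and reference inhibitor for full effect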
[6] = qHTS Assay for Modulators of Human Peripheral Myelin Protein 22 (PMP22) Expression/Activity (AID 1967; active = well fitted curve in the direction sought with a large enough effect in the signal ratio; the % refers to the signal ratio;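 note: 0% = untreated cells and 100% end not stated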)
Outline: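 Mouse MSC80 Schwann cells carrying Pmp22 promoter–green click beetle luciferase plus EF-alpha–red luciferase control, dosed 24 h at 37 °C. Dual-filter luminescence, overlap-corrected; %Activity from green/red ratio normalised to untreated cells, concentration-response curves fitted.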

[7] = target: Ferritin light chain (Equus caballus) (UniProt P02791); experiment: qHTS Validation Assay for Identification of Novel General Anesthetics (AID 2323); note: series mostly up to about 77 µM; % is set by controls: 0 for no effect and ±100 for the full control effect
Ferritin light chain (Equus caballus), sequence (P02791 2-175 limits assumed): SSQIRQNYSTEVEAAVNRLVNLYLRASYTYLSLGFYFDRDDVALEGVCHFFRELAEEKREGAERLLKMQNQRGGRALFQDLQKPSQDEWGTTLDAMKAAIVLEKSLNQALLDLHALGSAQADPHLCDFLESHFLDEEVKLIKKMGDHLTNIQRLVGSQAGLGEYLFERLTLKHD
Outline: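 Horse-spleen apoferritin (10 uM) in PBS with 50% saturated 1-aminoanthracene; compounds pin-transferred, 10 min at room temperature. Fluorescence read at 380/535 nm, normalized to free 1-AMA and 1-AMA/apoferritin values; four-parameter Hill fit.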

[8] = target: ATP-dependent DNA helicase Q1 (Homo sapiens) (UniProt P46063); experiment: qHTS Validation Assay for Inhibitors of RecQ-Like Dna Helicase 1 (RECQ1) (AID 2353);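 note: plate controls were DMSO vehicle for no effect and enzyme-free control for full effect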
ATP-dependent DNA helicase Q1 (Homo sapiens), sequence (P46063 whole entry, looked up): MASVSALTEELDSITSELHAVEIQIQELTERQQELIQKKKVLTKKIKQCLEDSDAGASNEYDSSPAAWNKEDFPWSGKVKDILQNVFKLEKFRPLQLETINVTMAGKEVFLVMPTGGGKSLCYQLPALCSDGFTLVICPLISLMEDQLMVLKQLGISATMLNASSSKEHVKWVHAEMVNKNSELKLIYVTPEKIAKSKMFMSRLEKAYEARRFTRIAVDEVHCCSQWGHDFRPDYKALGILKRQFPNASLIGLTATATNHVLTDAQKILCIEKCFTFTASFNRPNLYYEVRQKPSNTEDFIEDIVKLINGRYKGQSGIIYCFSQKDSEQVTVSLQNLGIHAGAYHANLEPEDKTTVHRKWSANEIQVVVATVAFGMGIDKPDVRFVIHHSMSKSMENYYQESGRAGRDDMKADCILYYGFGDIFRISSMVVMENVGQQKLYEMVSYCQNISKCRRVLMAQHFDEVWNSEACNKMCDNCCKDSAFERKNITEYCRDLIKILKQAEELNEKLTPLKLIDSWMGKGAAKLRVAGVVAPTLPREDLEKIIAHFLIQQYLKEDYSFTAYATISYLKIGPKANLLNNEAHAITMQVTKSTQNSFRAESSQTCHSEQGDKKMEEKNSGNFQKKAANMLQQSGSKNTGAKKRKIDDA
Outline: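 50 nM RECQ1T1 preincubated 15 min with compound in Tris pH 8.0 buffer with MgCl2, DTT, Tween-20 and 2.5 ug/ml poly(dI-dC); started with 200 nM TAMRA/BHQ-2 forked duplex and 2 mM ATP. Unwinding read as fluorescence (525/598 nm), two reads 2 h apart.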

[9] = target: RecQ-like DNA helicase BLM (Homo sapiens) (UniProt P54132); experiment: qHTS Validation Assay for Inhibitors of Bloom's syndrome helicase (BLM) (AID 2364);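 note: plate controls were DMSO vehicle for no effect and enzyme-free control for full effect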
RecQ-like DNA helicase BLM (Homo sapiens), sequence (P54132 whole entry, looked up): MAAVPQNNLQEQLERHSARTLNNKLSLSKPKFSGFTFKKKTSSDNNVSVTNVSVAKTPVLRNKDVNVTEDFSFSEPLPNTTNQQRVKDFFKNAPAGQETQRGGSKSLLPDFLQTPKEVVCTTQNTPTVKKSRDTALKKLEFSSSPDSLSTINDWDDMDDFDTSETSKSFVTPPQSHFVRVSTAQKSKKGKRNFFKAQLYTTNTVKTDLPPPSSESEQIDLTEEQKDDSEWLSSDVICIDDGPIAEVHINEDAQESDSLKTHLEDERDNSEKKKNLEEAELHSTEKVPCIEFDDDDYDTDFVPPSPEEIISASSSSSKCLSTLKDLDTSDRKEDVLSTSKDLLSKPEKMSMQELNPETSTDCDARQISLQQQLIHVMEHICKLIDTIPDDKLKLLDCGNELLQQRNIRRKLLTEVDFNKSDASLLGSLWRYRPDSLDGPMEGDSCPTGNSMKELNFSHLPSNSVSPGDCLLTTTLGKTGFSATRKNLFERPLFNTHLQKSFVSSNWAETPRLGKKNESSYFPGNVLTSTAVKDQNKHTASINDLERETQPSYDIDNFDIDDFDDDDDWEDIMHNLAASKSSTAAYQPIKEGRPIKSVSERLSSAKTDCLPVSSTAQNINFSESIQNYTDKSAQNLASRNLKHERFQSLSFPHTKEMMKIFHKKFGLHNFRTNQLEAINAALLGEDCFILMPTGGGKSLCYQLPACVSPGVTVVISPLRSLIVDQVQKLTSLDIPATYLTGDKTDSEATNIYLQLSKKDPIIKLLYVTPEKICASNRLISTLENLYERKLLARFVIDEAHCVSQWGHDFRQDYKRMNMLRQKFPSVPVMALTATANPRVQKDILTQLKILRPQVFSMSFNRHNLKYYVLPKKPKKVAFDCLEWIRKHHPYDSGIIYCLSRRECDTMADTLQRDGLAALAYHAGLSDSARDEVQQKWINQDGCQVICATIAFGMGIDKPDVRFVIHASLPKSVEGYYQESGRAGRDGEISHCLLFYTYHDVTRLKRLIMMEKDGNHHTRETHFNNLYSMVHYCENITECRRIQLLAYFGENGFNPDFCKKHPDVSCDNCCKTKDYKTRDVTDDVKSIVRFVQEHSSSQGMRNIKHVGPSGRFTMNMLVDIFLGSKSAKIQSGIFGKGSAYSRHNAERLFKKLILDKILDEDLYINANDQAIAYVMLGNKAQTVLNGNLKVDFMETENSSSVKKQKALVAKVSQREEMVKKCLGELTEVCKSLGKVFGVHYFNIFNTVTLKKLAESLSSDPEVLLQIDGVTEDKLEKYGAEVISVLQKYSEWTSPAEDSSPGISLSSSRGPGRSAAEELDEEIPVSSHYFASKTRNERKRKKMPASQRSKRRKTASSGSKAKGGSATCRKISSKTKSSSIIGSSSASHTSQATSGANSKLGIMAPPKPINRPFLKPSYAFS
Outline: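 BLM 50 nM in 25 mM Tris-HCl pH 8.0, 5 mM NaCl, 2 mM MgCl2, 1 mM DTT, 0.01% Tween-20, 2.5 ug/ml poly(dI-dC); 15 min cpd preinc, RT. Start: 200 nM forked DNA + 2 mM ATP (final). TAMRA read, 2 reads 2 h apart.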

[10] = Validation screen for small molecules that induce DNA re-replication in MCF 10A normal breast cells (AID 463097); note: 0% is about no effect; nearly all actives have a fitted effect of over 60% in size
Outline: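 MCF 10A cells exposed to compound 48 hr at 37 C, 5% CO2, then Hoechst-stained 40 min. Laser-scanning imaging of nuclear DNA content (405 nm ex, 500-530 nm em); re-replication scored as rise in nuclei with elevated fluorescence intensity.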

[11] = Quantitative high throughput screen for delayed death inhibitors of the malarial parasite plastid, 48 hour incubation (AID 488752); note: % is set by controls: 0 for no effect and ±100 for the full control effect; nearly all actives have a fitted effect of over 65% in size
Outline: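 Erythrocytes infected with P. falciparum carrying an integrated firefly luciferase reporter (2% hematocrit, 0.1% parasitemia final) were exposed to compounds in RPMI 1640/0.5% Albumax for 48 h at 37 C, 5% CO2. Growth inhibition was scored as reduced luminescence.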

[12] = target: M-phase phosphoprotein 8 (Homo sapiens) (UniProt Q99549); experiment: qHTS Validation Assay for Inhibitors for MPP8 Chromodomain Interactions with Methylated Histone Tails (AID 488949); note: top concentration of the series differs between compounds; % is set by controls: 0 for no effect and ±100 for the full control effect; nearly all actives have a fitted effect of over 55% in size
Outline: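 MPP8 (50 nM) was pre-bound to 50 nM biotinylated H3(1-18)K9me3 peptide in PBS pH 7.4 with 0.01% Tween-20. Compounds were then added for 30 min at room temperature, and complex disruption was read by AlphaScreen with streptavidin donor and nickel-chelate acceptor beads.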

[13] = target: Transient receptor potential cation channel subfamily V member 1 (Homo sapiens) (UniProt Q8NER1); experiment: HTS Assay for Compounds that Act as Enhancers of the Vanilloid Receptor 1 (AID 488979); note: 0% is about no effect
Transient receptor potential cation channel subfamily V member 1 (Homo sapiens), sequence (Q8NER1 whole entry, looked up): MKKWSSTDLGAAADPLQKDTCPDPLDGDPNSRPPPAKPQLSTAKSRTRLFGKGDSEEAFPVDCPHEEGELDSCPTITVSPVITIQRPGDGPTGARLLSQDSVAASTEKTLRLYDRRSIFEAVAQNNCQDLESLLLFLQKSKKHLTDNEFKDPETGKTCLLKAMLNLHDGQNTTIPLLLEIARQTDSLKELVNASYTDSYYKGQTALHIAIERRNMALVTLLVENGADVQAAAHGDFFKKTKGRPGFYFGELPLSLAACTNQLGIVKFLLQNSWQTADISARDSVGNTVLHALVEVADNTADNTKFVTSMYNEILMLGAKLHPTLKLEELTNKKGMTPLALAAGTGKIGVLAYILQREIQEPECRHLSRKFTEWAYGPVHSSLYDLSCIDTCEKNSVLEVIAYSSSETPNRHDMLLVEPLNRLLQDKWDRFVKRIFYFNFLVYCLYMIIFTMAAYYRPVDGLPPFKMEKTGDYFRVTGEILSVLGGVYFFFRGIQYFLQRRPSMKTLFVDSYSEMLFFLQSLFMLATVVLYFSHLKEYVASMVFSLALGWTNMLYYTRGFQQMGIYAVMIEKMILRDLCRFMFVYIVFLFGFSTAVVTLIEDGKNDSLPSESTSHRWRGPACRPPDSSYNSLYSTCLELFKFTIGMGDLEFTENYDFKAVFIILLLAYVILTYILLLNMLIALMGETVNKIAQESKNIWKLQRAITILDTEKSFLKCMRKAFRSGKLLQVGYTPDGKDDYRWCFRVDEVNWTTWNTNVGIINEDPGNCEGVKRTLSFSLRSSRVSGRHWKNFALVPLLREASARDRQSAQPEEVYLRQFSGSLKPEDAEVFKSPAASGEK
Outline: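 TRPV1-expressing cells loaded with Fluo-8 calcium dye; compounds added and calcium influx read kinetically for 3 min (agonist phase), then capsaicin at EC20 added and read 2 min more for enhancement. Fluorescence ex 480/em 520 nm.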

[14] = target: Thyrotropin receptor (Homo sapiens) (UniProt P16473); experiment: qHTS Assay for Antagonists of the Thyroid Stimulating Hormone Receptor (AID 488980); note: series mostly up to about 58 µM; 0% is about no effect
Thyrotropin receptor (Homo sapiens), sequence (P16473 whole entry, looked up): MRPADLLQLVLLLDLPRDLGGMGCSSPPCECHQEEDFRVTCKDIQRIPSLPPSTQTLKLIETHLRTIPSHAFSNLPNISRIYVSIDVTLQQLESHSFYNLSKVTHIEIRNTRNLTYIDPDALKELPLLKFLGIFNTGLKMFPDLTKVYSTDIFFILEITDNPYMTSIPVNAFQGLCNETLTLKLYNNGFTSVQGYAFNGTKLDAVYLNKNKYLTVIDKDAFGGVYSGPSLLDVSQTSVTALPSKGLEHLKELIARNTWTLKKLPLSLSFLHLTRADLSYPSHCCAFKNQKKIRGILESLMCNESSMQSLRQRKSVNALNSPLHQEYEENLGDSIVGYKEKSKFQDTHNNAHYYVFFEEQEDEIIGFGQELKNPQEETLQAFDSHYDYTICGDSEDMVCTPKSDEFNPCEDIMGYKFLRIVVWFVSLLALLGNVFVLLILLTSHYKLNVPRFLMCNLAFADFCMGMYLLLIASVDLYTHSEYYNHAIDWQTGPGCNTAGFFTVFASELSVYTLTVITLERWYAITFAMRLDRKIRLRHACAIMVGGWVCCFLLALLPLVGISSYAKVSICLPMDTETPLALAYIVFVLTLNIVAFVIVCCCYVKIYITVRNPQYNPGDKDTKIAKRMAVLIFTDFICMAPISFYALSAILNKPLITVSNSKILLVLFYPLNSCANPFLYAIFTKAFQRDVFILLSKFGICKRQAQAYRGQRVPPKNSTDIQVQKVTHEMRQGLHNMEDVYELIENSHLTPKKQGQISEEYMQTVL
Outline: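 TSHR-transfected HEK293 cells (2000/well) in HEPES-buffered HBSS with 70 uM RO 20-1724 were stimulated with 4 nM TSH (EC80, final) in the presence of compound. cAMP was measured by HTRF competition after lysis and 30 min at RT.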

[15] = target: Thyrotropin-releasing hormone receptor (Homo sapiens) (UniProt P34981); experiment: qHTS for Small Molecule Agonists and Allosteric Enhancers of Human TRH Receptor: Validation Screen for Agonists (AID 493127;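 active = calcium activation more than 3 SD above the typical response in the agonist read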;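 note: intracellular calcium rise by fluo-8 fluorescence before TRH EC20 addition; 0% is about no effect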); details: TRH receptor agonist cell assay; at 2 µM; active compounds read high
Thyrotropin-releasing hormone receptor (Homo sapiens), sequence (P34981 whole entry, looked up): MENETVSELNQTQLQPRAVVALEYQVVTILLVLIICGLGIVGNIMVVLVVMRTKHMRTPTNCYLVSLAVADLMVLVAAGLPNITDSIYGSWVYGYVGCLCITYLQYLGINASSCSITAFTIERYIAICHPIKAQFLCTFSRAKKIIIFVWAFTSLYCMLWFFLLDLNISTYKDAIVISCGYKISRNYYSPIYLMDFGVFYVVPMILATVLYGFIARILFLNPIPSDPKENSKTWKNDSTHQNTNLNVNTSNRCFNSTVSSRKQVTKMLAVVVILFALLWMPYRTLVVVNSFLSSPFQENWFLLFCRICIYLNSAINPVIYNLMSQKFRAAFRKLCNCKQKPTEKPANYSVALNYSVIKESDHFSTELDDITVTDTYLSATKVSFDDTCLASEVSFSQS
Outline: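 TRHR-expressing cells were plated overnight in serum-containing medium, then loaded with fluo-8 calcium dye at room temperature for 30 min–1.5 h. After a 10 s baseline, compound was pin-transferred and calcium fluorescence (ex 480/em 530) read kinetically for agonist response.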

[16] = target: Galactokinase (Homo sapiens) (UniProt P51570); experiment: qHTS Validation Assay for Inhibitors of Human Galactokinase (GALK) (AID 493189); note: 0% is about no effect
Galactokinase (Homo sapiens), sequence (P51570 whole entry, looked up): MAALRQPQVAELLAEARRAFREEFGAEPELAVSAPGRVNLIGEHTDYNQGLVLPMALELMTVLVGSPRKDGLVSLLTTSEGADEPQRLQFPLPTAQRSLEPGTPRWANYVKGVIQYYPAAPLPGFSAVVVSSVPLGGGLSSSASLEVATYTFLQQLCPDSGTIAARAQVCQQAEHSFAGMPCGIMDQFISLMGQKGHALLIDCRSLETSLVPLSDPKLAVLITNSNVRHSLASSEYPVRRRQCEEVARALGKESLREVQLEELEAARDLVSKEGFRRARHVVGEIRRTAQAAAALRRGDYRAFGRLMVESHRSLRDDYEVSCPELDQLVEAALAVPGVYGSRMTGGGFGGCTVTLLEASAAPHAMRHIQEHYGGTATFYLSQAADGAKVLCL
Outline: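 GALK (5 nM) with 35 uM ATP and 100 uM galactose in HEPES pH 8.0 with MgCl2, NaCl, DTT and BSA. Reaction ran 1 h at room temperature. Residual ATP read by Kinase-Glo Plus luminescence.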

[17] = target: DNA dC->dU-editing enzyme APOBEC-3G (Homo sapiens) (UniProt Q9HC16); experiment: qHTS for inhibitors of Vif-A3G interactions: Validation (AID 588379); note: 0% is about no effect
DNA dC->dU-editing enzyme APOBEC-3G (Homo sapiens), sequence (Q9HC16 whole entry, looked up): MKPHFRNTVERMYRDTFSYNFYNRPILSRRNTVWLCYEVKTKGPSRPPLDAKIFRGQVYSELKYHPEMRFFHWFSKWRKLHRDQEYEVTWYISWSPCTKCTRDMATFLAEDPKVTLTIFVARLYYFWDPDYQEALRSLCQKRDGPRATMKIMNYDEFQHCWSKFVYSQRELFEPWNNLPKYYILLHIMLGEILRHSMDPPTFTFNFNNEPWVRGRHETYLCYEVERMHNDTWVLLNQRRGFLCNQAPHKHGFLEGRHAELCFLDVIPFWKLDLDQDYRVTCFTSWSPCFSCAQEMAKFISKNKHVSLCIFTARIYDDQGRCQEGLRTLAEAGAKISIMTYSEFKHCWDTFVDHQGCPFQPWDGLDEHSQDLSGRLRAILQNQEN
Outline: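 HeLa cells stably expressing Vif and A3G-eYFP, 700 cells/well, incubated overnight at 37 deg C, then exposed to compound overnight at 37 deg C. Inhibition of Vif-mediated degradation read as increased yellow fluorescence (Ex 488/Em 500-530) by laser-scanning cytometry.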

[18] = system: Zika virus NS2B-NS3 protease; experiment: Primary screen GU AMC qHTS for Zika virus inhibitors (AID 1347154);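 note: 0% = no-inhibitor control and -100% = no-enzyme control; nearly all actives have a fitted effect of over 70% in size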
Outline: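 Unlinked Zika NS2B hydrophilic domain/NS3 protease domain noncovalent complex (25 nM final) in 10 mM Tris-HCl pH 8.0, 0.01% Tween 20, with AMC peptide substrate. Fluorescence (ex 340, em 450 nm) change over 15 min, room temperature; percent inhibition fitted to 4-parameter Hill equation.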

[19] = Confirmatory qHTS for small molecule stabilizers of the endoplasmic reticulum resident proteome: Secreted ER Calcium Modulated Protein (SERCaMP) assay (AID 1508628);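 note: SH-SY5Y cells given compound 16 h then thapsigargin 100 nM for 4 h; series mostly up to about 76 µM; % is set by controls: 0 for no effect and ±100 for the full control effect; nearly all actives have a fitted effect of over 40% in size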
Outline: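 We seeded SH-SY5Y-GLuc-SERCaMP cells, added compounds (three concentrations in the primary run, eleven up to 76.6 uM in confirmation), incubated 16 h, depleted ER calcium with thapsigargin, and read luciferase 4 h later.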

CN1CCN(c2ccc3ccccc3n2)CC1
inactive: Potency [1] | Potency [2] | Potency [3] | Potency [4] | Potency [5] | outcome [6] | outcome [7] | Potency [8] | Potency [9] | Potency [10] | Potency [11] | Potency [12] | outcome [13] | outcome [14] | activation [15] 1.56% | outcome [16] | Potency [17] | Potency [18] | Potency [19]
